TGFb SMAD3 inh = inhibitors of TGF-b signaling; HepG2 CAGA-GFP TGF-b/SMAD3 reporter, GFP fluorescence, 18 h; TGF-beta stimulated, 500 pg/mL final; Potency, µM (series often up to 46.1 µM), inactives show top-dose activity, negative = inhibition, usual class: inhibitors; 410,000 tested, 1.2% active; also: % is scaled to controls: 0 for no effect and ±100 for the full control effect; nearly all actives have a fitted effect of over 65% in size
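Read-out: total well GFP (ex488/em500-530) summed from mean per-cell fluorescence. Cells: HEPG2 CAGA-GFP, 1% FBS DMEM, 18 h at 37 degrees C with 500 pg/mL final TGF-beta. Unstimulated wells served as the full-inhibition control; stimulated DMSO wells = 0%.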
ATXN viability = reduces viability in counter-screen for ATXN expression inhibitors | Potency, µM (doses to about 56.7 µM), most hits filed as cytotoxic | AID 651635 | S2 cells (HEK-293 line with an ATXN2-luciferase reporter) viability, CellTiter-Fluor protease fluorescence, 24 h | 400,000 tested, 0.49% active; also: nearly all actives have a fitted effect of over 40% in size
HT1080-NT tox = kills 2HG-producing HT-1080-NT fibrosarcoma cells; 360,000 tested, 1.6% active; AID 686970; Potency, µM (titrated, usually from 46.1 µM), for inactives: at the highest dose activity, negative = less viability, hits mostly cytotoxic; HT-1080-NT fibrosarcoma viability, CellTiter-Glo ATP luminescence, 48 h;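 also: NT is the 2HG producing partner of a matched IDH1 knockdown line; 0% = DMSO-treated cells and -100% = media-only wells without cells; nearly all actives have a fitted effect of over 55% in size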
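Compounds were tested in concentration-response format on HT-1080-NT cells for 48 hours at 37 degrees C. Cell viability came from CellTiter-Glo luminescence; curves were classified by r2, response magnitude and activity.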
ATXN2 expr inh = reduces ATXN2 reporter expression in HEK-293 cells; HEK-293 ATXN2-luciferase reporter, luminescence, 24 h; Potency, µM (top dose mostly 57 µM), inactives show top-dose activity change, negative = inhibition, hits mostly inhibitors; 360,000 tested, 0.72% active; AID 1745845; also: % is scaled to controls: 0 for no effect and ±100 for the full control effect; nearly all actives have a fitted effect of over 55% in size
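ATXN2-luciferase reporter cells (luciferase flanked by upstream and downstream ATXN2 gene portions) were treated 24 h at 37 °C with compounds at up to 57 uM. SteadyGlo luminescence gave expression; GF-AFC fluorescence gave viability.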
HT1080 IDH1KD tx = toxicity to HT-1080 IDH1 knockdown cells (counter line); HT-1080 IDH1 knockdown viability, ATP luminescence, 48 h; Potency, µM (doses to about 46.1 µM), for the others: at the top dose activity, negative = toxicity, actives largely listed as cytotoxic; 360,000 tested, 2% active;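 also: 0% = DMSO wells and -100% = cell-free medium wells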
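Luminescent ATP read-out (CellTiter-Glo, 10 min at room temperature) after 48 h compound exposure at 37 °C gave viability of IDH1-knockdown HT-1080 cells. Activity was normalised to DMSO and cell-free wells, then fitted as concentration-response curves.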
HepG2 tox = counter-screen for TGF-b inhibitors: cytotoxicity in HepG2 cells. Potency, µM (highest dose often 46.1 µM), for the others: at the top dose activity change, negative = cytotoxicity, hits mostly cytotoxic. 410,000 tested, 0.76% active. HepG2 CAGA-GFP viability, ATP luminescence, 18 h
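HepG2 CAGA-GFP cells (1000/well, DMEM with 1% FBS) received compound, then TGF-beta at 500 pg/mL final, and were incubated 18 hours at 37 degrees C. Viability was read by CellTiter-Glo luminescence. Media-only wells were set as complete cell-killing and DMSO as no toxicity.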
The depositor's hits bear a star; i = inactive; ? = inconclusive; . = no result shown; [ ] = dose if it differs, or a comment. Sampled rows, rich in hits. Any-hit rate of the full collection: about 3.8%. Calls follow the shape of the dose curve; as a rule, active = well fitted curve in the direction sought with a large enough effect; inconclusive = small, poorly fitted or top-dose-only effect, or another doubt; inactive = no such curve, though single readings can be large; an effect the other way counts as inactive or inconclusive. Potency is read from the fitted curve at half-maximal effect.

SMILES	TGFb SMAD3 inh	ATXN viability	HT1080-NT tox	ATXN2 expr inh	HT1080 IDH1KD tx	HepG2 tox
C[C@@H]1CN([C@@H](C)CO)S(=O)(=O)c2ccc(Br)cc2O[C@H]1CN(C)C(=O)Nc1ccc(C(F)(F)F)cc1	?	.	?	?	?	16%
Cc1noc(/C=C/c2cccnc2)c1[N+](=O)[O-]	?	?	21µM*	?	?	-75%
COc1ccc(NC(=O)c2c(C)oc3ccc(O)c(CN4CCN(Cc5ccccc5)CC4)c23)cc1Cl	0%	.	.	.	.	-32%
Cc1ccc(OCC(=O)Nc2cccc(S(=O)(=O)N3CCCC3)c2)cc1C	3%	?	-1%	.	0%	1%
O=C(O)c1cn(C2CC2)c2cc(Cl)c(F)cc2c1=O	.	i	.	21%	.	.
CCOC(=O)c1ccc(N2C(=O)c3n[nH]c(-c4cccs4)c3C2c2cccc(O)c2)cc1 (stereo not drawn)	11µM*	28µM*	.	?	.	-82%
O=C(Cn1ncc(Cl)c(Cl)c1=O)NC(=O)NC1CCCCC1	?	30µM*	?	?	6.5µM*	-52%
O=C1C=C(/C=C/c2ccccc2)C[C@@H](c2ccc(F)cc2)C1	?	i	0%	2%	2%	-14%
O=c1[nH]cc(CCc2ccccc2)c2ncncc12	.	.	16%	.	21%	.
COc1ccc(-c2cc3nc(C)n(N)c(=O)c3s2)cc1	31%	i	4.1µM*	.	5.8µM*	2.8µM*
CC(C)NC1=C(Cl)C(=O)c2ccccc2C1=O	10µM*	?	?	-16%	7.1µM*	8.9µM*
COc1ccc(C(C(=O)NCc2ccccc2)n2c(=O)c(-c3ccco3)nc3ccccc32)cc1 (stereo not drawn)	.	.	?	.	21µM*	.
O=C(Nc1ccc(F)cc1)c1sccc1SCc1cccc(C(F)(F)F)c1	?	i	13µM*	?	18µM*	-4%
CCCCN(C)C(=O)c1ccc(Nc2nc(C(N)CCc3ccccc3)cs2)nc1 (stereo not drawn)	?	?	18µM*	?	23µM*	-89%
Cc1ccc(C)c(N2CCN(CCCNC(=O)Cn3cccc3C(=O)c3ccccc3)CC2)c1	-14%	17µM*	2%	?	8%	-35%
COc1ccc(S(=O)(=O)N2CCOCC2)cc1NC(=O)CCNC(=O)c1ccc(Cl)cc1	10%	i	21µM*	6%	?	9%
COc1ccc(C(=O)C2CCCN(Cc3cccn3-c3ccc(Cl)cn3)C2)c(OC)c1 (stereo not drawn)	?	i	16µM*	-23%[11.3 µM]	18µM*	-16%
O=C(N/N=C/c1ccc([N+](=O)[O-])s1)c1ccccc1	11µM*	i	-10%	?	-13%	13µM*
CCN(CC)c1ccc(/C=N/NC(=O)CNC(=O)C2COc3ccccc3O2)c(O)c1 (stereo not drawn)	?	i	?	?	?	-21%
Cn1cc(S(=O)(=O)Cc2ccc(F)cc2)c2ccccc21	-12%	i	14%	9%	11%	-14%
CSc1ncc(Cl)c(C(=O)N(Cc2ccc(C(C)C)cc2)C2CCS(=O)(=O)C2)n1 (stereo not drawn)	-34%	i	.	29%	.	-31%
Cc1cc(=O)oc2c(C)c(OC(C)C(=O)NCC(O)c3ccccc3)ccc12 (stereo not drawn)	-2%	i	-3%	0%	6%	-2%
Cc1cccc(Cn2cc(/C=C/[N+](=O)[O-])c3ccccc32)c1	7.9µM*	?	?	-77%	23µM*	-61%
COc1ccc2cc(C(=O)C3CCCN(Cc4cccc(C)n4)C3)ccc2c1 (stereo not drawn)	?	i	?	-13%	23µM*	-30%
O=C(c1cccc(S(=O)(=O)N2CCc3ccccc32)c1)N1CCN(c2ccccc2)CC1	-28%	i	13µM*	-28%	?	-3%
SMILES	TGFb SMAD3 inh	ATXN viability	HT1080-NT tox	ATXN2 expr inh	HT1080 IDH1KD tx	HepG2 tox
COc1ccc(Cl)cc1NC(=O)CCc1c(C)nc2c(c1C)c(=O)n(C)c(=O)n2C	-1%	i	.	2%	.	3%
Cc1ccc(S(=O)(=O)N2CCN(c3nc(-c4cccs4)nc4cccnc34)CC2)cc1	7%	.	.	.	.	4%
Cc1ccc(OCc2cc(=O)n3cc(C)sc3n2)c(C)c1	24%	i	.	10%	.	0%
CNC(=O)c1ccc2nc(-c3ccco3)c(-c3ccco3)nc2c1	-13%	.	.	.	.	-37%
O=C(O)Cn1cc(C(=O)c2ccco2)c2ccccc21	1%	i	11%	6%	17%	-15%
Cc1ccc(NC(=O)C2CCCN(c3nnc(C)c4c(C)n(-c5ccccc5)nc34)C2)c(Cl)c1 (stereo not drawn)	-5%	?	.	?	.	-30%
CCOc1cc(CNCCCN2CCOCC2)cc(Br)c1OCc1ccccc1Cl	14µM*	?	7.3µM*	-22%[11.3 µM]	8.2µM*	-93%
CC[C@]12c3[nH]c4cc(-c5ccco5)ccc4c3CCN1C(=O)[C@@H](CC(=O)NCCc1ccccn1)C[C@@H]2C(=O)N1CCN(C(=O)C2CC2)CC1	?	i	-5%	-3%	-3%	-2%
CC1=C(C(=O)c2ccccc2)C(c2ccc(OC(F)F)cc2)NC(=S)N1 (stereo not drawn)	?	?	?	-6%	15µM*	-7%
CCCCCC(O)(c1ccccc1)C(CN1CCOCC1)c1ccccc1 (stereo not drawn)	?	i	4%	-23%	9%	-24%
O=S(=O)(NCc1ccccc1)c1cccc2nonc12	24%	i	5%	1%	-11%	-3%
Cc1ccc(NC(=S)/C(C#N)=C2/Nc3ccccc3S2)cc1	20µM*	i	?	.	-19%	-38%
CCN1CCN(CCCNC(=O)c2ccc3c(Cl)c4c(nc3c2)CCCC4)CC1	?	i	26µM*	?	?	-30%
O=C(Nc1ccc(Cl)cc1)Nc1nc(-c2ccccc2)cs1	?	?	15%	-17%	7%	-7%
COc1ccc(Nc2c3c(nc4ccccc24)CCC3)cc1	11µM*	i	23µM*	?	?	-47%
Cc1ccc(/C=C2\SC(=S)N(CCCC(=O)NC3CCCC3)C2=O)cc1	9%	i	10%	13µM*	25%	-18%
COc1cccc(C2=CC(c3ccccc3F)n3ncc(C(=O)Nc4ccc(C)cc4)c3N2)c1 (stereo not drawn)	-6%	i	.	-12%	.	-7%

Source: PubChem BioAssay
